The values below come from PubChem BioAssay AID1851 (National Center for Advancing Translational Sciences (NCATS), 2009).

Structures are written as SMILES. The campaign covered roughly 16,000 compounds. About 4,000 (25%) were called active. Inconclusive results (about 26%) are left out. The list is a sample of the results. Unmarked numbers belong to inactive results. The call rests on the fitted dose curve; in most records, active means well fitted curve in the direction sought with a large enough effect; inconclusive means small, poorly fitted or top-dose-only effect, or effect the other way; inactive means no such curve, though single readings can be large or run the other way.
On the % scale 0 is the no-effect control and ±100 the full control effect.

The target of the assay is Cytochrome P450 2C9 (Homo sapiens) (UniProt P11712). Put plainly: Cytochrome panel assay with activity outcomes. To be noted: recombinant CYP, pro-luciferin dealkylation, luminescence, p450-cyp2c9; series mostly up to 57.1 µM; activity, negative = inhibition: at the top concentration.
Sequence of Cytochrome P450 2C9 (Homo sapiens) (P11712 whole entry, looked up): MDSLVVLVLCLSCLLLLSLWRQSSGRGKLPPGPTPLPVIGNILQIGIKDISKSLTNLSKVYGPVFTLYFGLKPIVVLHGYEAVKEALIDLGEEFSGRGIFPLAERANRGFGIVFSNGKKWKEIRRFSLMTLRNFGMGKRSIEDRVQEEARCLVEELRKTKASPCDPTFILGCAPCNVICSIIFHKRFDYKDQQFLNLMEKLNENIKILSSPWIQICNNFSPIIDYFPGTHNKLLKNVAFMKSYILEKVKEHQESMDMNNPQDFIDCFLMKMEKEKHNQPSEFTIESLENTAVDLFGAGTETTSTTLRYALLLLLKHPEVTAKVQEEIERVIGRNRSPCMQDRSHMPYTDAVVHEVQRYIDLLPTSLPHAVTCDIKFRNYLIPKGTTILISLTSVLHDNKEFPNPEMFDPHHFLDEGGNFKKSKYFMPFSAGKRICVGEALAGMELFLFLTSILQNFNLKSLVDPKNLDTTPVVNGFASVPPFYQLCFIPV
For `O=[N+]([O-])c1ccc2c(c1)S(=O)c1ccccc1-2` (stereo not given), the activity, negative = inhibition was -1.14% [at 11.4 µM]. For the molecule `COc1ccc2nc(N)sc2c1`, the “activity, negative = inhibition” value is -0.783%. On to `CCOC(=O)c1[nH]c2ccc(Cl)cc2c1-c1ccccc1`, for which the “activity, negative = inhibition” value is -19.7%. As to `O=C(Cn1ccc([N+](=O)[O-])n1)NCc1cccs1`, the “activity, negative = inhibition” value was -58.8%. As to `CN1CCN(c2nc(-c3ccccc3C(F)(F)F)nc3ccccc23)CC1`, the activity, negative = inhibition was 1.94% [at 2.29 µM]. As for `C[C@@H]1/C=C\CC(=O)OC[C@H](C)C(=O)N[C@@H](Cc2ccccc2)C(=O)OC1`, the activity, negative = inhibition is 10.4% [at 11.4 µM]. `COc1cc(OC)cc(C(=O)Nn2cc(C(=O)N3CCN(C)CC3)c3ccccc3c2=O)c1`: the AC50 is 11.2 µM (active). In the case of `CNc1c2c(nn1C)CCCC2`, the “activity, negative = inhibition” value was 9.75%. As to `Cn1c(C(=O)Nc2ccccc2)cc2sccc21`, the AC50 was 20 µM (active). In the case of `C[N+](C)([O-])CCC=C1c2ccccc2CCc2ccccc21`, the activity, negative = inhibition was -29.7% [at 11.4 µM]. For the molecule `Cc1nc2ccc3nc(NC(=O)c4ccc(S(=O)(=O)N5CCOCC5)cc4)sc3c2s1`, the “activity, negative = inhibition” value was -18.4%. `Cc1cc2cc(C)c3nnc(SCC(=O)NCc4ccc5c(c4)OCO5)n3c2cc1C`: the “activity, negative = inhibition” value is -80.6%. With `C/C(=N/NC(=O)c1ccc(C)s1)c1cccc(NC(=O)COc2ccc(Cl)cc2C)c1`, the AC50 was 1.26 µM (active). In the case of `CC(=O)c1cnc2cc(C)nn2c1C`, the “activity, negative = inhibition” value is -25.7%. As for `Cc1cc2nc([C@H](C)C(=O)c3ccc(Cl)cc3)c(=O)[nH]c2cc1C`, the activity, negative = inhibition was -26.4% [at 11.4 µM].

For the molecule `COC(=O)[C@@]1(Cc2ccc(F)cc2)[C@H]2c3cc(C(=O)N(C)C)n(Cc4c(CO)[nH]cc(C)c4=O)c3C[C@H]2CN1C(=O)c1ccccc1`, the AC50 is 10 µM (active). As for `O=C(OC1CCN(c2ncc(C(F)(F)F)cc2Cl)CC1)c1ccccc1`, the AC50 is 10 µM (active). As for `NC(N)=N[C@H](CCC(=O)O)C(=O)O`, the “activity, negative = inhibition” value is 18.9%. For the molecule `Oc1cccc2ccc(SSc3ccc4cccc(O)c4n3)nc12`, the AC50 is 1.58 µM (active). `CC(=O)O[C@]12CC[N@+]3(C)CCCC[C@@H]3[C-]1Nc1ccccc12`: the activity, negative = inhibition is 2.24% [at 11.4 µM].

For the molecule `O=C(O)c1c(Cl)c(Cl)c(Cl)c(Cl)c1C(=O)Nc1ccc2cn[nH]c2c1`, the AC50 was 0.0794 µM (active).

Regarding `COc1ccccc1NC(=O)Nc1nc(-c2cccnc2)nc2ccccc12`, the “activity, negative = inhibition” value was 25.8%.

Consider `COc1cccc(-c2nnc3sc(-c4ccc(C)cc4)nn23)c1`, for which the AC50 is 10 µM (active).

For `CS(=O)(=O)N1CCC2(CCCN(C(c3ccccc3)c3ccccc3)C2)CC1`, the AC50 was 12.6 µM (active). As for `CS(=O)(=O)N1CCC2(CCN(C(c3ccccc3)c3ccccc3)CC2)CC1`, the “activity, negative = inhibition” value is -25.5%. For `CCOC(=O)c1c(C)c(C)n2c1NC(=O)C2`, the activity, negative = inhibition is -2.03% [at 11.4 µM].

Turning to `O=C(O)c1ccc(SSc2ccc(C(=O)O)cn2)nc1`, the AC50 was 1.58 µM (active). Consider `Cc1nc(SCC(=O)c2cc3ccccc3oc2=O)c(C#N)c(C)c1C(=O)Nc1ccccc1`, for which the AC50 was 0.794 µM (active). `COCCCNC(=O)CN(c1ccc(OC)cc1)S(=O)(=O)c1ccc(NC(C)=O)cc1`: the AC50 was 11.2 µM (active). Consider `COc1ccccc1CN1CCC2(CC1)CCN(C(=O)c1ccco1)CC2`, for which the “activity, negative = inhibition” value is 11.3%. In the case of `CCCn1cnc2c(SCC(=O)O)nc(N)nc21`, the activity, negative = inhibition was 3.25% [at 11.4 µM]. For `CNCCC=C1c2ccccc2C=Cc2ccccc21`, the activity, negative = inhibition was 15.2% [at 25.6 µM]. Regarding `O=C1C[C@@H](O)[C@@H](O)[C@H]2[C@@H]3C(=O)N(Cc4ccccc4)C(=O)[C@@H]3CC[C@H]12`, the activity, negative = inhibition was -2.13% [at 11.4 µM].

As to `CCNc1ccc(Br)cc(C(=O)/C=C/c2ccc3c(c2)OCO3)c1=O`, the AC50 is 11.2 µM (active).

As to `CC(C)(S)[C@H](N)C(=O)O`, the “activity, negative = inhibition” value is 3.44% [at 11.4 µM]. With `O=C(c1cccc(F)c1)N1CCC2(CC1)CCN(c1cccc(-c3ccccc3)c1)CC2`, the “activity, negative = inhibition” value was -3.94%. As to `CCCNC(=O)OC[C@@H]1O[C@H](CCON=C(C)C)C=C[C@@H]1Oc1ccc(OC)cc1`, the “activity, negative = inhibition” value is 2.96% [at 11.4 µM].

On to `CN1CCN(CCCNC(=O)c2ccc(CSCc3cccc(Cl)c3)o2)CC1`, for which the “activity, negative = inhibition” value is -28.9%.

With `CC(=O)NC(Cc1ccc(F)cc1)C(=O)O` (stereo not given), the “activity, negative = inhibition” value was 7.48%.

For `C(/C=C/c1ccco1)=N/N1CCN(c2ccccc2)CC1`, the “activity, negative = inhibition” value was -16.4%. Consider `CCSc1nnc(NC(=O)COc2ccc3ccccc3c2)s1`, for which the AC50 (usually the concentration at which the activity in the assay is half-maximal) is 0.224 µM (active). Consider `CC(/C=N/NC(=O)Cc1cccs1)=C\c1ccco1`, for which the AC50 is 7.94 µM (active). Regarding `Cc1ccc(C(=O)N/C(=C\c2ccc([N+](=O)[O-])cc2)C(=O)NCCc2ccccc2)cc1`, the “activity, negative = inhibition” value was -12.4%. Take `Cc1cc(NS(=O)(=O)c2ccc(NC(=O)CN3C(=O)c4ccccc4C3=O)cc2)nc(C)n1`: the “activity, negative = inhibition” value was 9.04%. With `O=C(O)/C=C\C(=O)Nc1ccc2c(c1)C(=O)c1cc(F)ccc1-2`, the activity, negative = inhibition was -23.6% [at 11.4 µM]. For `Cc1ccc(NC(=O)c2cc(Cl)nc3ccccc23)cc1`, the “activity, negative = inhibition” value was 6.1%.

Turning to `CN(Cc1ccco1)c1ccnc(-c2ccoc2)n1`, the activity, negative = inhibition is 27.8% [at 2.29 µM].

Consider `CCS(=O)(=O)N1CCC(C(=O)NCc2ccc(F)cc2Cl)CC1`, for which the “activity, negative = inhibition” value was 21.2%. With `CNC(=O)c1ccc(-c2sc3nc(N4CCOCC4)c4c(c3c2N)CC(C)(C)OC4)o1`, the AC50 is 4.47 µM (active). In the case of `O=C1CCC[C@@H](C(C(=O)OCc2ccccc2)C(=O)OCc2ccccc2)C1`, the AC50 was 3.16 µM (active). `CCOC(=O)C1=C(C)NC(C)=C(C(=O)OC)[C@H]1c1cccc([N+](=O)[O-])c1`: the AC50 is 0.158 µM (active).

For the molecule `N#CCCn1c(=O)cnc2cnc(OCc3ccccc3)nc21`, the “activity, negative = inhibition” value is -2.69%. Regarding `O=[N+]([O-])/C=C/c1cn(Cc2ccccc2)c2ccccc12`, the AC50 was 11.2 µM (active). As for `Cc1cccc(Oc2ncc(-c3ccc(Cl)cc3)cn2)c1C`, the “activity, negative = inhibition” value is -23%. Take `CC1=NCC[N@@+]1(CCc1ccccc1)Cc1ccccc1`: the activity, negative = inhibition is -1.38% [at 11.4 µM]. For `COc1ccccc1-c1ccc2ncnc(N3CCOCC3)c2c1`, the activity, negative = inhibition was -16.7% [at 2.29 µM]. Turning to `CC(C)n1c(O)c(/C=C2\C=Nc3ccccc32)sc1=Nc1ccccc1`, the AC50 was 2.51 µM (active).

As to `CCC(CC)C(=O)NCCN1CCN(C(=O)C(CC)CC)CC1`, the “activity, negative = inhibition” value was -25.1%. On the same count and under the same terms, the value for `Cc1cnc(CNc2cc(-c3ccoc3)ncn2)cn1` was 10.6% [at 2.29 µM]. In the case of `C/C(CCN1CCc2nc(-c3ccccc3)c(-c3ccccc3)cc2C1)=N\O[C@@H](C)c1cn([C@@H]2COC[C@@H]2O)nn1`, the activity, negative = inhibition is -10.5% [at 11.4 µM].

As for `CCCC(=O)NNC(=O)Nc1ccccc1`, the “activity, negative = inhibition” value is -2.98%. Take `CCn1cnc2sc(C(=O)N3CCN(c4ccc(OC)cc4)CC3)c(C)c2c1=O`: the AC50 is 7.94 µM (active). For `CN1CCN(C(=O)c2ccc3c(=O)n4c(nc3c2)CCCCC4)CC1`, the “activity, negative = inhibition” value is -8.69%. Consider `Cc1c(Cl)c([N+](=O)[O-])nn1Cc1ccc(C(=O)N/N=C\c2cc(Cl)ccc2O)o1`, for which the AC50 is 3.98 µM (active). Take `COc1ccc(O[C@H]2C=C[C@@H](c3ccccc3)O[C@H]2COC(=O)CC/C(C)=N\O[C@@H](C)c2cn([C@H](CO)Cc3ccccc3)nn2)cc1`: the AC50 was 1.26 µM (active).
